Unmarked numbers belong to inactive results. The source made the active and inactive calls. Unless noted, calls follow the shape of the dose curve; as a rule, active = well fitted curve in the direction sought with a large enough effect in the repeat runs; inconclusive = weak or mixed curves; inactive = no such curve, though single readings can be large; an effect the other way counts as inactive or inconclusive.

The nature of experiment [1]: qHTS assay for small molecule agonists of the p53 signaling pathway (AID 651631; calls by dose curve; also: nearly all actives have a fitted effect of over 15% in size; also: potency is read from the fitted curve at half-maximal effect). Summed up:
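Stably transfected HCT-116 cells (beta-lactamase behind p53 response elements) get compounds after a 5 h settling period; 16 h later at 37 °C, FRET substrate is loaded and fluorescence read after 2 h.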

Experiment [2] can be described thus: qHTS assay for small molecule agonists of the p53 signaling pathway - cell viability (AID 651633; calls by dose curve; also: nearly all actives have a fitted effect of over 30% in size; also: potency is read from the fitted curve at half-maximal effect). Summed up:
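p53RE-bla cells, seeded at 4,000 per well and rested 5 h at 37 C/5% CO2, received compounds in DMSO for 16 h at 37 C. CellTiter-Glo was then added, and luminescence was read after 30 min at room temperature to gauge cytotoxicity.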
Background: In qHTS, concentration-response curves come from the screen itself.

The nature of experiment [3]: qHTS assay to test for compound auto fluorescence at 460 nm (blue) in HEK293 cells (AID 720678). Also: potency is read from the fitted curve at half-maximal effect. In short, it runs like this:
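Blue-channel (Ex/Em 405/460 nm) intensity measured in HEK293 cultures after overnight compound exposure at 37C; signal expressed relative to triamterene. Cells plated 2,000 per well in 10% dialyzed FBS medium and allowed 4-5 hr to attach.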

The nature of experiment [4]: qHTS assay to test for compound auto fluorescence at 590 nm (red) in HEK293 cells (AID 720679). Summed up:
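Red-channel autofluorescence (Ex/Em 540/590 nm; Rose Bengal sodium reference) was measured after overnight 37C, 5% CO2 exposure of attached HEK293 cells, 2,000 per well in medium with 10% dialyzed FBS.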

Experiment [5] can be described thus: qHTS assay to test for compound auto fluorescence at 535 nm (green) in HEK293 cells (AID 720680).
Experiment [6] is described as follows: qHTS assay to test for compound auto fluorescence at 590 nm (red) in HepG2 cell free culture (AID 720684). In short, it runs like this: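 Ex 540 / Em 590 nm read of compound in cell-free MEM (10% FBS). Rose Bengal sodium reference.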
Experiment [7] addresses Glucocorticoid receptor (Homo sapiens) (UniProt P04150). As to the kind of experiment: qHTS assay to identify small molecule agonists of the glucocorticoid receptor (GR) signaling pathway (AID 720691; active = well fitted activation curve with a large enough effect in the signal ratio in the repeat runs, not every such curve was filed as active; inconclusive = weak or mixed curves, or effect the other way; inactive = no such curve, though single readings can be large or run the other way; the % refers to the signal ratio). Summed up: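 Compounds in DMSO, alongside positive controls, were added to GR-bla HeLa reporter cells and incubated 18 h at 37 C; GRE-driven beta-lactamase was detected by fluorescence after 2 h with FRET substrate at room temperature.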

Experiment [8] can be described thus: qHTS assay for identifying genotoxic compounds that show differential cytotoxicity against isogenic chicken DT40 cell lines with known DNA damage response pathways - wild type cell line (AID 743012). Also: nearly all actives have a fitted effect of over 60% in size. Also: potency is read from the fitted curve at half-maximal effect. In short, it runs like this:
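Viability of DNA repair-proficient chicken DT40 cells was assessed by CellTiter-Glo luminescence following 40 h compound exposure at 37 C/5% CO2.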

Experiment [9] is described as follows: qHTS assay for identifying genotoxic compounds that show differential cytotoxicity against isogenic chicken DT40 cell lines with known DNA damage response pathways - Rev3 mutant cell line (AID 743014). Also: nearly all actives have a fitted effect of over 55% in size. Also: potency is read from the fitted curve at half-maximal effect.
Experiment [10] in a line: qHTS assay to identify small molecule antagonists of the androgen receptor (AR) signaling pathway - cell viability counter screen (AID 743033; also: nearly all actives have a fitted effect of over 45% in size).
Experiment [11] in a line: qHTS assay to identify small molecule antagonists of the androgen receptor (AR) signaling pathway using the MDA cell line - cell viability counter screen (AID 743041; also: nearly all actives have a fitted effect of over 45% in size). Summed up:
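In this qHTS counter assay, fluorescence intensity after CellTiter-Fluor addition indicated viability of MDA-kb2 AR-luc cells given compounds and R1881 for 16 h at 37C.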

Experiment [12] in a line: qHTS assay to identify small molecule antagonists of the thyroid receptor (TR) signaling pathway - cell viability counter screen (AID 743064). Also: nearly all actives have a fitted effect of over 50% in size. Also: potency is read from the fitted curve at half-maximal effect. In short, it runs like this:
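Counter screen for cytotoxicity: compound plus T3 (1 nM final) on GH3.TRE-Luc cells, 23.5 h at 37 °C, then fluorescence viability readout with CellTiter-Fluor.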

Experiment [13] deals with Estrogen receptor (Homo sapiens) (UniProt P03372). As to the kind of experiment: qHTS assay to identify small molecule agonists of the estrogen receptor alpha (ER-alpha) signaling pathway (AID 743075; calls by dose curve;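 also: HEK293 GripTite cells with ER-alpha and UAS-driven beta-lactamase reporter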; also: potency is read from the fitted curve at half-maximal effect).
Estrogen receptor (Homo sapiens), sequence (P03372 whole entry, looked up): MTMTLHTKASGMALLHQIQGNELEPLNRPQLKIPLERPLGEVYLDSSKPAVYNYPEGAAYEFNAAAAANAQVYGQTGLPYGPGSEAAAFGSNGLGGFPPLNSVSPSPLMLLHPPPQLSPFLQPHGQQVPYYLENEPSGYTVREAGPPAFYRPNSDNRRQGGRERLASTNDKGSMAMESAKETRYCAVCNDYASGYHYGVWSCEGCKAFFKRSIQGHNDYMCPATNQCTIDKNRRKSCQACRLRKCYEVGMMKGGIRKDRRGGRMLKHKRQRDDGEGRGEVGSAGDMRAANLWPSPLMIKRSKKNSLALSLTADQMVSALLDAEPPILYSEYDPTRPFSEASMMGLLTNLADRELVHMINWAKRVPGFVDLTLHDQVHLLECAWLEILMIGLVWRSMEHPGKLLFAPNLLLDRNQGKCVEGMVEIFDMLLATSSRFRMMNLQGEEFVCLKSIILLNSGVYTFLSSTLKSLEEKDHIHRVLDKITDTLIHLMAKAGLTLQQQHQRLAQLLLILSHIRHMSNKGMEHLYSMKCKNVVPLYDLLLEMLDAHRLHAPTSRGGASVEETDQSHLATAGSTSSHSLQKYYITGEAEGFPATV
Experiment [14] has the same target. Description: qHTS assay to identify small molecule agonists of the estrogen receptor alpha (ER-alpha) signaling pathway using the BG1 cell line (AID 743079). Also: nearly all actives have a fitted effect of over 20% in size. Also: potency is read from the fitted curve at half-maximal effect.
A short description of experiment [15]: qHTS assay to identify small molecule antagonists of the estrogen receptor alpha (ER-alpha) signaling pathway using the BG1 cell line (AID 743080; calls by dose curve;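 also: BG1 cells stimulated with 17beta-estradiol alongside compound; series mostly up to about 70 µM; nearly all actives have a fitted effect of over 25% in size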). In short, it runs like this: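 Luciferase inhibition measured with ONE-Glo after 30 min at RT in BG1Luc4E2 cells given test compounds and 17beta-estradiol for 21.5 h at 37 C; CellTiter-Fluor viability read in the same wells beforehand.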

Experiment [16] is described as follows: qHTS assay to identify small molecule that activate the aryl hydrocarbon receptor (AhR) signaling pathway - cell viability counter screen (AID 743086).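 Also: HepG2 liver cells carrying the AhR DRE luciferase reporter; series mostly up to about 70 µM; nearly all actives have a fitted effect of over 45% in size.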 Summed up:
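HepG2-AhR-luc (HG2L7.5c1) cells, 4000/well, were preincubated 5 h at 37C, exposed to compound in qHTS format for 24 hr at 37C, then given CellTiter-Fluor for 30 min; viability was read as fluorescence in the reporter wells.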

The target of experiment [17] is Peroxisome proliferator-activated receptor gamma (Homo sapiens) (UniProt P37231). As to the kind of experiment: qHTS assay to identify small molecule agonists of the peroxisome proliferator-activated receptor gamma (PPARg) signaling pathway (AID 743094; active = well fitted activation curve with a large enough effect in the signal ratio in the repeat runs, not every such curve was filed as active; inconclusive = weak or mixed curves, or effect the other way; inactive = no such curve, though single readings can be large or run the other way; the % refers to the signal ratio). In short, it runs like this:
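Agonism was assessed in a beta-lactamase reporter system, HEK293H cells with a stably integrated UAS-bla construct under PPARg control; the 17 h treatment at 37C preceded a 1 h room-temperature FRET substrate read.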

For experiment [18], the target named is Nuclear receptor subfamily 1 group I member 2 (Rattus norvegicus) (UniProt Q9R1A7). Description: Rat pregnane X receptor (rPXR) activation by small molecules, qHTS assay (AID 1346983). Also: nearly all actives have a fitted effect of over 20% in size. The following applies: rPXR luciferase reporter cells, One-Glo luminescence, 24 h; max activation: hits give high values. Summed up: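 Cell-based rPXR luciferase reporter assay, 2,000 cells per well, rested 5hr at 37 C before compound addition in DMSO, then 24 hr at 37 C. One-Glo reagent was added and luminescence read after 30 min at room temperature.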
Nuclear receptor subfamily 1 group I member 2 (Rattus norvegicus), sequence (Q9R1A7 whole entry, looked up): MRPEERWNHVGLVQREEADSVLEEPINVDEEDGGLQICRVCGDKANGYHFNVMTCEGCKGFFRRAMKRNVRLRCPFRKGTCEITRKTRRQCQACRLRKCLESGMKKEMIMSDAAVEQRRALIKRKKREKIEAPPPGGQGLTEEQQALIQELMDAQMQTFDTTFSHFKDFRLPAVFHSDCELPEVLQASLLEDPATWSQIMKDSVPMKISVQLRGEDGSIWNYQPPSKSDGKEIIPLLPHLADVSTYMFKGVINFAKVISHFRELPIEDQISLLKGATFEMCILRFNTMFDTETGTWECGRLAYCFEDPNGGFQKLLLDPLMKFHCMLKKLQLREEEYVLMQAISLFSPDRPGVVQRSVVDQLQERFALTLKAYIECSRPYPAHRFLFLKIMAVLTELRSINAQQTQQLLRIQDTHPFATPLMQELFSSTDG

Experiment [19] concerns the target Nuclear receptor subfamily 1 group I member 2 (Homo sapiens) (UniProt O75469). Description: CYP3A4 induction through human pregnane X receptor (PXR) by small molecules, qHTS assay (AID 1346984). Also: nearly all actives have a fitted effect of over 40% in size. Also: potency is read from the fitted curve at half-maximal effect. Summed up:
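Cells (DPX-2; HepG2 with PXR element plus CYP3A4-promoter luciferase) settled 5hr, then were treated 24hr at 37C. A 3hr, 3uM-final Luciferin-IPA step preceded luminescence measurement with One-Glo.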

The target is the same in experiment [20]. Description: Human pregnane X receptor (PXR) activation by small molecules, qHTS assay (AID 1346985). Also: nearly all actives have a fitted effect of over 40% in size. Also: potency is read from the fitted curve at half-maximal effect. In short, it runs like this: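 DPX-2 cells (HepG2 co-transfected with a PXR response element and a CYP3A4-promoter luciferase construct) were seeded at 2,000 per well, rested 5 hr at 37C, then exposed to DMSO-dissolved compounds for 24 hr. Activation was read as luciferase luminescence.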
% is scaled to controls: 0 for no effect and ±100 for the full control effect; tags tell the direction and shape of the fitted curve or compound fluorescence and quenching.

Peroxisome proliferator-activated receptor gamma (Homo sapiens), sequence (P37231 whole entry, looked up): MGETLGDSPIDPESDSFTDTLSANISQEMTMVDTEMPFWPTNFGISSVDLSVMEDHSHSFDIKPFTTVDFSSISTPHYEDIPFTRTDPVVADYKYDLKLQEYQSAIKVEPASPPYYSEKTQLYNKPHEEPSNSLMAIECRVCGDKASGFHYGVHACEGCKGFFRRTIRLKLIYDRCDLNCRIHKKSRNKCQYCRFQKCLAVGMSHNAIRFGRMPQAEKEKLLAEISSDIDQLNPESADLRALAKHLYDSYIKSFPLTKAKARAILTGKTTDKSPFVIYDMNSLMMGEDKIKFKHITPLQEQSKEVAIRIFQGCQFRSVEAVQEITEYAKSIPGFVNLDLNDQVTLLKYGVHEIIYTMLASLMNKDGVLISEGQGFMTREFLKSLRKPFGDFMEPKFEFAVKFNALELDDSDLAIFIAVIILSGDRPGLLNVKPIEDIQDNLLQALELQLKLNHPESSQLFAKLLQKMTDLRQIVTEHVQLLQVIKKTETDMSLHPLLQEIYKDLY
Glucocorticoid receptor (Homo sapiens), sequence (P04150 whole entry, looked up): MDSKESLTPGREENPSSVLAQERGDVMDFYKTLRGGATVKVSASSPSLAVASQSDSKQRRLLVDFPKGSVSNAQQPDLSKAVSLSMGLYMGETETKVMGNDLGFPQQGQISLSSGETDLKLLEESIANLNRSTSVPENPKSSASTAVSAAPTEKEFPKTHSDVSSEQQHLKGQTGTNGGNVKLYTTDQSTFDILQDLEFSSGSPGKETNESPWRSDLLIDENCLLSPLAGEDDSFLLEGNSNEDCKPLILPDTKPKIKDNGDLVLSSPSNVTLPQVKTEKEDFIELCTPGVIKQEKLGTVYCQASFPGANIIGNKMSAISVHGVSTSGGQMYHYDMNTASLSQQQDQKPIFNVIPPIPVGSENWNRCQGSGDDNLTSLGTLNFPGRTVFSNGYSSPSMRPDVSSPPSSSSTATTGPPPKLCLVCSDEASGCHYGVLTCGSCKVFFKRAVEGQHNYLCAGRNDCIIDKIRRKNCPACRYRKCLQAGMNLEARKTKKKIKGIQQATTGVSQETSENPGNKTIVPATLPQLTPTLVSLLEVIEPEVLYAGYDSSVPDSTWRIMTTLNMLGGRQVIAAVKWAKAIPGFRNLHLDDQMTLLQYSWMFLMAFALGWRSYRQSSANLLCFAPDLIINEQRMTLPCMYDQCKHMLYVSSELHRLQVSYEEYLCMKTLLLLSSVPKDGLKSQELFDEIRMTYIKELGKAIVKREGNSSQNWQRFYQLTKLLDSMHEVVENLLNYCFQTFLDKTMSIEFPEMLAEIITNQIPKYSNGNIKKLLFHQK

For the molecule `CN[C@]1(c2ccccc2Cl)CCCCC1=O`, the Potency result in experiment [1], in experiment [2], in experiment [3], in experiment [5], in experiment [7] and in [8] was “inactive” throughout. Also, the Potency entry in [9], in experiment [10], in experiment [11], in experiment [12], in experiment [13] and in experiment [14] was “inactive” throughout. Moreover, the Potency result in [15], in [16] and in experiment [17] was “inactive” in each case. Further, the call in experiment [4] and in experiment [6] was inactive.
As to `C[C@]12CCC(=O)C[C@@H]1CC[C@@H]1[C@@H]2CC[C@@]2(C)[C@H]1CC[C@]2(C)O`, the Potency result in experiment [1], in experiment [3], in experiment [7], in experiment [8], in [9] and in [10] was “inactive” in each case. For the same molecule, the Potency result in [11], in [12], in experiment [15], in [16] and in experiment [17] was “inactive” in each case. For the same molecule, the call in [4] and in experiment [6] was inactive. Moreover, the values for the Potency in [13] and in experiment [14] were 0.477 µM [inconclusive] (active) and 0.15 µM (active), respectively.
Turning to `C=CCC1(C(C)CCC)C(=O)N=C(S)NC1=O` (centres undefined), the Potency entry in experiment [1], in experiment [2], in experiment [3], in [7], in experiment [8] and in experiment [9] was “inactive” throughout. The Potency entry in experiment [10], in experiment [11], in experiment [12], in experiment [13], in experiment [14] and in experiment [15] was “inactive” each time. In addition, the Potency entry in [16] and in [17] was “inactive” throughout. In experiment [4], the outcome was inactive. Also, in [18], the max activation is -2.22%.
Turning to `c1ccc(C2(N3CCCC3)CCCCC2)cc1`, the Potency was 26.6 µM (active) in experiment [2]; 5.31 µM (active) in experiment [8]; 8.41 µM (active) in experiment [9]; 16.8 µM (active) in experiment [12]; 1.58 µM (active) in [19]; 5.01 µM (active) in [20]. In addition, the Potency result in [3], in [7], in experiment [13], in [14], in [15] and in [16] was “inactive” in each case. The molecule was called inactive in experiment [4] and in experiment [6].
With `O=C(NC(=O)c1c(F)cccc1F)Nc1ccc(Cl)c(Oc2ncc(C(F)(F)F)cc2Cl)c1`, the Potency entry in [3], in experiment [5], in [10], in experiment [13], in experiment [14] and in experiment [15] was “inactive” throughout. For the same molecule, the Potency result in experiment [16], in [17], in experiment [19] and in [20] was “inactive” throughout. The molecule was called inactive in experiment [4] and in experiment [6].
Take `O=c1ccc2cc(O[C@@H]3O[C@H](CO)[C@@H](O)[C@H](O)[C@H]3O)c(O)cc2o1`: the Potency in experiment [1] is 7.17 µM (active); in experiment [3], 10 µM [fluorescent] (active). The Potency result in experiment [2], in experiment [5], in [9], in [14] and in [15] was “inactive” throughout. For the same molecule, the call in experiment [4] and in experiment [6] was inactive.
For the molecule `CCC1(c2ccccc2)C(=O)NC(=O)N(C)C1=O` (centres undefined), the Potency entry in experiment [1], in [2], in experiment [3], in experiment [5], in experiment [7] and in experiment [9] was “inactive” in each case. Besides, the Potency entry in experiment [12], in experiment [16], in [17] and in [20] was “inactive” throughout. Further, in [4], the molecule was called inactive.

The record behind these values is PubChem BioAssay (Tox21).
